The values below come from the OligoGym collection.
Note: reference of the scale not given here.

One experiment deals with TTLL4. Briefly: pooled miR-30 sensor sort-seq; sequence = guide strand. Conditions: shRNA.
TTGCTAGTCTCTGATTTGCTGA: the sensor-assay potency score (higher = more potent) was -0.807. Sequence TTTGACAACAACATCCTTTATC showed a sensor-assay potency score (higher = more potent) of -1.2. TAGTTTTGACAACAACATCCTT showed a sensor-assay potency score (higher = more potent) of -0.466.

For TTGAGTATCACGTCATCCTTTG, the sensor-assay potency score (higher = more potent) is -0.629.

TTGATCACAGGTAACGTCTGGG came in with a sensor-assay potency score (higher = more potent) of 0.356.

Sequence TCGCACATACATCTTGAGCAGG returned a sensor-assay potency score (higher = more potent) of -1.1. TTTTTATTGACACTGTAGTTGG returned a sensor-assay potency score (higher = more potent) of -0.76. In turn, AGTTTTGACAACAACATCCTTT had a sensor-assay potency score (higher = more potent) of -0.763. Still for that read-out and setting: to TTCTTCTGTATCTTCAGTCTCA belongs 0.119. In turn, TTAGCTTCTGATGCTCTCGAAT registered a sensor-assay potency score (higher = more potent) of -0.842. TGTATCTTCAGTCTCAGCCTGA had a sensor-assay potency score (higher = more potent) of 0.277. On the same count and under the same terms, then TTTATTGACACTGTAGTTGGTC, with 0.947.

Another experiment addresses TTYH3. The experiment is described as above. To be noted: shRNA.
TTGGCTCTCATGCTGGAGGTGT showed a sensor-assay potency score (higher = more potent) of -0.0842. On the same count and under the same terms, to TAGAATCCCACTGCGATGCCGG belongs -0.487. Still for that read-out and setting: then TATTTGGCTCTCATGCTGGAGG, with -0.854; and TTGCCGTAGAATCCCACTGCGA, with -1.44. Same read-out and setting: to AAGCTCAGCCACGACATCCTGC belongs -0.514; to TAGCAGAAGCCGGTCAGCGCTT, -0.823; to TTTTGCTGCCAGGTGTGCGGGA, -0.687. In the case of TAGCCCAGCCACCTGTACCAGT, the sensor-assay potency score (higher = more potent) is -1.16. Sequence TTCAGCACCTCCTGGACGCGGA came in with a sensor-assay potency score (higher = more potent) of -0.58.

TAGTCGGTGTCCTCGGGCCGGA: the sensor-assay potency score (higher = more potent) was -1.53. Take TTGCACGTAGTCCAGATGCAGG: the sensor-assay potency score (higher = more potent) is -1.46. ATGATGACACACCAGGCCGTGC: the sensor-assay potency score (higher = more potent) was -1.46.

For the next experiment, the target named is TUBA8. Described as above. To be noted: shRNA.
As to TTGATCTTGCTAGCTTGAGCAT, the sensor-assay potency score (higher = more potent) was -0.893. On to TCGCACTTCACCATCTGGCTGT, for which the sensor-assay potency score (higher = more potent) was -0.0578. The sequence AATAGCGACATTCACATCCTTG came in with a sensor-assay potency score (higher = more potent) of -0.744. Sequence TTTCTTCTTCAAACGAATCAGT showed a sensor-assay potency score (higher = more potent) of -0.469. TACATGAGGTCGAACTTGTGGT registered a sensor-assay potency score (higher = more potent) of -0.814. The same measure, in the same setting: to TTGAGGACACAATCTGACTGAT belongs -0.409. Same read-out and setting: then TTTCTTGCCATAATCCAGGGAG, with -0.376; and TTGAGGTTGGTATAGGTAGGGC, with -0.964. On the same count and under the same terms, to TCGAACTTGTGGTCGAGGCGGG belongs -0.697. Regarding TGATCTTGCTAGCTTGAGCATC, the sensor-assay potency score (higher = more potent) is -1.14. TCATCATCGTTGATCTTGCTAG displayed a sensor-assay potency score (higher = more potent) of -0.473. As for ATTGAGGACACAATCTGACTGA, the sensor-assay potency score (higher = more potent) came to 0.101.

Another experiment has as its target TUBAL3. The description is as above. To be noted: shRNA.
TAGTGTGGAACCTAGAGTCTTG: the sensor-assay potency score (higher = more potent) was -0.173. TAAGGTACCAGGTTGGTCTGGA showed a sensor-assay potency score (higher = more potent) of 0.512.

As for TTCATTGTTGGTACTGACCCAC, the sensor-assay potency score (higher = more potent) came out at 0.0791.
